Laboratory results: the supplement of paper PMC6331611
± gives the standard deviation of the averaged measurements. Over roughly 1,600 compounds, “normalized growth (OD600, IQM-normalized) in LPM” has its median near 1; the lowest 2% begin near 0.014. The full list was thinned out, with the lowest values kept by preference.

System: Salmonella enterica serovar Typhimurium SL1344
Assay: normalized growth (OD600, IQM-normalized) in LPM (fraction of plate interquartile mean); higher = more bacterial growth (less inhibition)
Conditions: LPM pH 5.8; 10 µM; 16 h

Structure (SMILES)	normalized growth
CC1=CC(=O)NS(=O)(=O)O1	0.928 ± 0.054
CC[C@H](C)[C@H](N)C1=N[C@H](C(=O)N[C@@H](CC(C)C)C(=O)N[C@H](CCC(=O)O)C(=O)N[C@H](C(=O)N[C@H]2CCCCNC(=O)[C@H](CC(N)=O)NC(=O)[C@@H](CC(=O)O)NC(=O)[C@H](Cc3cnc[nH]3)NC(=O)[C@@H](Cc3ccccc3)NC(=O)[C@H]([C@@H](C)CC)NC(=O)[C@@H](CCCN)NC2=O)[C@@H](C)CC)CS1	1.06 ± 0.043
CCn1cc(C(=O)O)c(=O)c2cc(F)c(N3CCN(C)CC3)cc21	0.0116 ± 0.00051
Oc1ccc(OCc2ccccc2)cc1	0.91 ± 0.11
CCCNC(C)(C)COC(=O)c1ccccc1	0.983 ± 0.027
Cc1cc(C2CCCCC2)n(O)c(=O)c1	0.183 ± 0.014
N[C@@H](Cc1ccc(O)cc1)C(=O)O	0.979 ± 0.02
O=C(OOC(=O)c1ccccc1)c1ccccc1	1.08 ± 0.046
CCC(=O)OCC(=O)[C@@]1(OC(=O)CC)[C@H](C)CC2C3C([C@@H](O)C[C@@]21C)[C@@]1(C)C=CC(=O)C=C1C[C@H]3Cl (stereo partly drawn)	1.03 ± 0.019
O=C(O)c1cn(C2CC2)c2cc(N3CCNCC3)c(F)cc2c1=O	0.0145 ± 0.0063
Cc1cc(NS(=O)(=O)c2ccc(N)cc2)no1	1.01 ± 0.022
O=C1c2ccccc2C(=O)C1c1ccc(Br)cc1	0.935 ± 0.066
CCCCCNC(=N)N/N=C/c1c[nH]c2ccc(OC)cc12	1.09 ± 0.12
NC(=O)C1(N2CCCCC2)CCN(CCCC(=O)c2ccc(F)cc2)CC1	1.02 ± 0.051
CCC(=O)OCC(=O)[C@@]1(OC(=O)CC)[C@@H](C)C[C@H]2[C@@H]3CCC4=CC(=O)C=C[C@]4(C)[C@@]3(F)[C@@H](O)C[C@@]21C	1.06 ± 0.047
CC(=O)c1ccc2c(c1)N(CCCN1CCN(CCO)CC1)c1ccccc1S2	0.869 ± 0.053
O=C(O)c1cn(-c2ccc(F)cc2)c2cc(N3CCNCC3)c(F)cc2c1=O	0.0341 ± 0.0073
CC(C)OC(=O)CCC/C=C\C[C@@H]1[C@@H](/C=C/[C@@H](O)COc2cccc(C(F)(F)F)c2)[C@H](O)C[C@@H]1O	1.032 ± 0.0058
CC(C)(C)CC(C)(C)c1ccc(O)c(Cc2ccc(Cl)cc2Cl)c1	0.861 ± 0.066
C[C@@H](O)CN(CCN(C[C@@H](C)O)C[C@@H](C)O)C[C@@H](C)O	1.17 ± 0.054
Oc1ccc(Cl)c2cccnc12	0.847 ± 0.037
C[C@]12CCC(=O)C=C1[C@@H]1C[C@@H]1[C@H]1[C@@H]3[C@@H]4C[C@@H]4[C@@]4(CCC(=O)O4)[C@@]3(C)CC[C@@H]12	1.07 ± 0.069
CC1=CC(=O)c2ccccc2C1=O	0.984 ± 0.017
